# Measured values taken from PubChem BioAssay AID2284142 (EPA ToxCast).
# Active and inactive are the calls of the source. The calls were made as follows: active = hit-call score of the fitted dose curve at least 0.9, where 1 is the maximum; inactive = score below 0.9.
# Target: human Adenosine Receptor A1 Agonism, ADORA1 (gene 134) (UniProt P30542)
# Assay: ERF_FR_GPCR_hADORA1: Eurofins (ERF) G Protein-Coupled Receptor (GPCR) Radioligand Binding LeadHunter Assay for human Adenosine Receptor A1 Agonism
# Description: ERF_FR_GPCR_hADORA1 is a biochemical, single-readout assay that uses extracted gene-proteins in a cell-free assay. Measurements were taken 1 hour after chemical dosing in a 96-well plate. See A1 Human Adenosine GPCR Binding (Agonist Radioligand) Assay, Cerep.ERF_FR_GPCR_hADORA1 is an assay component calculated from the ERF_FR_GPCR_hADORA1 assay. It is designed to measure radioligand binding using a type of binding reporter as detected by scintillation counting with radiometry technology.Data from the assay component ERF_FR_GPCR_hADORA1 was analyzed at the assay endpoint, ERF_FR_GPCR_hADORA1, in the positive analysis fitting direction relative to DMSO as the negative control and baseline of activity. Using a type of binding reporter, […] activity can be used to understand changes in binding as they relate to gene ADORA1. To generalize the intended target to other relatable targets, this assay endpoint is annotated to the gpcr intended target family, where the subfamily is adenosine.
# 2) Dose Response: 90 ul of 10 mM stock -OR- 1 mg (pre-weighed) for a top concentration at 10 uM.
# Chain of human Adenosine Receptor A1 Agonism, ADORA1 (gene 134) (P30542 whole entry, looked up): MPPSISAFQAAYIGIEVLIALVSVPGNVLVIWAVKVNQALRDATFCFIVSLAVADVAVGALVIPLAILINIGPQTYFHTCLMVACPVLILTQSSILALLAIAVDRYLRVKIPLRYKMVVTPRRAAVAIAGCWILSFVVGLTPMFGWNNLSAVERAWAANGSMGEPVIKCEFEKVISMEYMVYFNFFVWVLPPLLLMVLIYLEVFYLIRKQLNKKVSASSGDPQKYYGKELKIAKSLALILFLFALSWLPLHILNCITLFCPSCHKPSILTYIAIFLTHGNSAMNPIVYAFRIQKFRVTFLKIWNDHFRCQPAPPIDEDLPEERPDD
row,SMILES,AC50
1,O=C(/C=C/c1ccc(O)cc1)CC(=O)/C=C/c1ccc(O)cc1,1920 nM (active)
